Only some compounds are listed: those with a hit (about 7.7% of all), similar ones and a draw of the others.
RE007 growth inh – less growth of the S. pombe RE007 Vpr strain. S. pombe RE007 Vpr strain, BacTiter-Glo ATP luminescence, 24 h. Potency, µM (top dose mostly 92.2 µM), for inactives: at the top dose activity change, negative = less growth, most hits filed as inhibitors. 0.21% of 360,000 active; active means well fitted falling curve with a large enough effect; inconclusive means small, poorly fitted or top-dose-only effect; inactive means no such curve, though single readings can be large or run the other way; further: potency means the concentration at half of the fitted maximal effect; nearly all actives have a fitted effect of over 50% in size
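Fission yeast strain RE007, carrying one chromosomally integrated HIV-1 vpr copy, was seeded at OD 0.01 in PMG+AL medium with 23 nL pinned compound. After 24 h at 30 °C and 99% humidity, viability was read by BacTiter-Glo luminescence.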
Tb PYK inh – inhibitors of Trypanosoma brucei pyruvate kinase; Q57TT1; TbPYK enzyme, Kinase-Glo Plus ATP luminescence, 45 min; Potency, µM (titrated, usually from 76.8 µM), without a hit: at the highest dose activity, negative = inhibition, most hits filed as inhibitors; 0.12% of 410,000 active; AID 624173; further: potency means the concentration at half of the fitted maximal effect; nearly all actives have a fitted effect of over 50% in size
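Screened from lowest to highest concentration, compounds were pinned into TbPYK/substrate mixtures, and ADP (130 uM final) was added. Plates sat at room temperature for 45 min prior to Kinase-Glo Plus detection by luminescence.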
Giardia FBPA inh – Giardia lamblia aldolase inhibition. A8B2U2. purified Giardia FBPA. Potency, µM (doses to about 59.6 µM), without a hit: at the highest dose activity, negative = inhibition, actives largely listed as inhibitors. 0.71% of 290,000 active. AID 2451; further: potency means the concentration at half of the fitted maximal effect; nearly all actives have a fitted effect of over 55% in size
Target sequence (A8B2U2 whole entry, looked up): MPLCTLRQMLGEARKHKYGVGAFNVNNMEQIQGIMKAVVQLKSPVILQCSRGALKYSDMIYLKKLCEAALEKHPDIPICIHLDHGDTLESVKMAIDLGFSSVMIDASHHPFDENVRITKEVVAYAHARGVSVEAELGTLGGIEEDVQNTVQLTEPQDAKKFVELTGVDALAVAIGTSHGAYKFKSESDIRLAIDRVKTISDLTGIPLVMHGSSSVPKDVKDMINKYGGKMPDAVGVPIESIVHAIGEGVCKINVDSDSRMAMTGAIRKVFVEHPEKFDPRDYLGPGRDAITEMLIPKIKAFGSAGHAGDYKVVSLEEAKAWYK
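40 nM FBPA preincubated 10 min at RT with compound (up to 57.5 uM final), then substrate plus GAPDH/TPI/NAD/arsenate coupling and diaphorase/resazurin added. Fluorescence read after 20 min at RT, 525/598 nm.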
HCMV antiviral – inhibitors of human cytomegalovirus; HFF cells, HCMV-luciferase reporter, 72 h; hits give low values; activity change, negative = inhibition, % at 57.5 µM; 4.5% of 410,000 active; in the data active means activity change below about -60%; inconclusive means no clear call, values can overlap the other calls; inactive means above about -39%
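Human foreskin fibroblasts infected with luciferase-reporter HCMV at MOI 1 PFU/cell, compounds at two doses. Luciferase measured 72 h post infection; normalized to buffer-only basal and Salinomycin (10uM) controls.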
Sm TGR block – S. mansoni TGR enzyme inhibition. 3% of 360,000 active. Potency, µM (highest dose often 114 µM), inactives show top-dose activity change, negative = inhibition, hits mostly inhibitors. purified TGR, DTNB reduction, TNB absorbance 405 nm. Q962Y6; further: potency means the concentration at half of the fitted maximal effect; nearly all actives have a fitted effect of over 60% in size
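Kinetic colorimetric format: TGR-catalysed, NADPH-driven DTNB reduction monitored via TNB absorbance. Enzyme dispensed at 20 nM; compound exposure 15 min at room temperature before reaction start.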
FMDV antiviral – foot and mouth disease virus antiviral activity. AID 1159524. Potency, µM (top dose mostly 57.9 µM), inactives show at the highest dose activity change, negative = inhibition, hits mostly inhibitors. FMDV antiviral cell-based qHTS. 1.2% of 410,000 active; calls by dose curve; tested in HEK293T cells; further: read-out not given here; potency means the concentration at half of the fitted maximal effect; nearly all actives have a fitted effect of over 45% in size
An asterisk follows results filed as active; ? = inconclusive; . = no result given; [ ] = another dose, or the depositor's remark. Unless noted, the call rests on the fitted dose curve; in most records, active means well fitted curve in the direction sought with a large enough effect; inconclusive means small, poorly fitted or top-dose-only effect, or another doubt; inactive means no such curve, though single readings can be large; an effect the other way counts as inactive or inconclusive. On the % scale 0 is the no-effect control and ±100 the full control effect.

SMILES	RE007 growth inh	Tb PYK inh	Giardia FBPA inh	HCMV antiviral	Sm TGR block	FMDV antiviral
CCOc1ccc(S(=O)(=O)N2CCN(c3cccc(C(F)(F)F)c3)CC2)cc1OCC	.	3%	.	7	5%	36%
CCCc1[nH]nc2c1C(c1cc(OC)cc(OC)c1)C(C#N)=C(N)O2 (configuration not stated)	-6%	-8%	-28%	-3	25µM*	-6%
Cc1ccc(C2CC(=O)C(C=NCCN3CCN(C(=O)Cc4ccccc4)CC3)=C(O)C2)cc1 (configuration not stated)	-2%	3%	2%	10	22µM*	-29%
CCC(=O)OCC(=O)[C@@]1(OC(=O)CC)[C@H](C)C[C@@H]2[C@@H]3[C@H]([C@@H](O)C[C@@]21C)[C@]1(C)C=CC(=O)C=C1C[C@@H]3Cl	.	2%[33.2 µM]	-2%[21.7 µM]	.	.	.
COc1ccc2nc(NC(=O)CN(C)S(=O)(=O)c3cccs3)sc2c1	-13%	2%	-3%	-72*	1%	11%
O=C(NNc1ncnc2c1cnn2-c1ccccc1)c1cccc(Cl)c1	.	-9%	.	3	-2%	-17%
COc1ccccc1-n1c(=O)c(C#N)c(-c2ccc([N+](=O)[O-])cc2)c2cc(C(=O)c3cc(F)ccc3O)cnc21	-2%	-2%	-11%	?	8%	6%
COc1ccc(Cc2c3cc(OC)c(OC)cc3cc[n+]2C)cc1OC	-9%	?	?	.	13µM*	-10%
COc1ccc(-n2c(=O)cnc3cnc(N4CCOCC4)nc32)cc1	.	.	5%	.	.	-13%
COc1ccc(-c2cc(OC(=O)c3ccc(F)cc3)c3c(C)oc(C)c3c(=O)c2)cc1	.	.	?	.	35µM*	.
COc1ccc(NC(=O)CN(c2cc(C)cc(C)c2)S(=O)(=O)c2c(C)noc2C)cc1Cl	.	-1%	.	-23	2%	-23%
O=[N+]([O-])c1cc(C(F)(F)F)ccc1N1CCN(S(=O)(=O)c2ccc3c(c2)CCCC3)CC1	33%	2%	-1%	-96*	2%	?
CCOC(=O)C1CCN(C(c2ccc(C)cc2)c2c(O)cc(C)n(CCOC)c2=O)CC1 (configuration not stated)	.	6%	.	9	7.9µM*	-21%
CCC(C)(C)n1nnnc1C(c1cc2cc(C)cc(C)c2[nH]c1=O)N1CCN(Cc2ccc3c(c2)OCO3)CC1 (configuration not stated)	9%	-5%	-12%	-60*	?	5.6µM*
Nc1nonc1C(=O)N/N=C/c1ccc(-c2ccc(Cl)c(C(=O)O)c2)o1	-3%	5%	?	-73*	-22%	4%
Cc1ccc2oc(Nc3nc(-c4ccccc4)cc(=O)[nH]3)nc2c1	1%	2%	0%	-101*	6%	?
COc1ccc(CCNC(=O)c2cc(C)nc3c2c(C)nn3-c2ccccc2)cc1OC	.	3%	.	-5	2%	-2%
CCCNC(=O)N1CCC2(CC1)CN(C(=O)c1ccccc1)[C@H](CO)c1[nH]c3cc(OC)ccc3c12	.	.	.	-2	.	.
CC1=NOC(=O)/C1=C\c1ccc(-c2ccc(Cl)c(C(=O)O)c2)o1	7%	-14%	-21%	2	-31%	2%
O=C1N[C@@H](Cc2ccccc2)COC(=O)[C@@H](Cc2ccc(F)cc2)C/C=C\C[C@@H]1CC(=O)N(CCO)Cc1ccccc1	-5%	0%	.	-96*	.	?
Cc1cc(C(F)F)n2nc(C(=O)Nc3c(C)cccc3C)nc2n1	.	3%	.	15	3%	-5%
COc1ccc(-c2noc(CC(=O)N(C)c3cccc(C)c3)n2)cc1	.	0%	.	-13	2%	-26%
O=[N+]([O-])c1ccc2nc(-c3ccccc3)cc(-c3ccccc3)c2c1	-12%	-1%	1%	36	5%	-8%
Cc1ccc(N/N=C(\C#N)C(N)=S)cc1C	5%	-4%	?	-14	-11%	0%
Cc1nn2c3c(cnc2c1-c1ccc(F)cc1)C(=O)CC(c1ccccc1)C3 (configuration not stated)	.	-4%	.	-24	1%	?
CCOC(=O)N1CCC(NC(=O)C2CCCN(Cc3nc(-c4cccc(Cl)c4)oc3C)C2)CC1 (configuration not stated)	-6%	-3%	0%	-67*	-6%	14µM*
COC(=O)[C@@]1(Cc2ccccc2)[C@H]2c3cc(C(=O)N(C)C)n(Cc4nc5ccccc5[nH]4)c3C[C@H]2CN1C(=O)c1ccccc1	.	.	-6%	.	.	.
